About 83,000 compounds went through this panel and 20% of them were active in at least one assay; those are over-represented in the sample as a whole.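 Method: cells in 96-well plates; compound added at one concentration; 48 h incubation; percent growth measured; values under 10 scored active.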 Values without a mark were called inactive. The source made the active and inactive calls.

The subject of one assay is BT-549 breast. In words: NCI-60 one-dose screen, 48 h (100 = growth as untreated, 0 = no growth, -100 = all killed). The following applies: 10 µM unless noted.
With `Cc1cc(N2CCN(C)CC2)nc(N(CCNc2ccnc3cc(Cl)ccc23)Cc2ccco2)n1`, the growth is 31.1%.

Consider `COc1cc2c3c(c4c5ccccc5[nH]c4c2c(OC)c1OC)C(=O)N(O)C3=O`, for which the growth is 46.2%.

As to `COc1ccc(C2NC(=O)Nc3ccccc32)c(OC)c1` (stereo unspecified), the growth is 109%.

On to `C/C(=N\Nc1cc(C)c2cc(C)ccc2n1)c1ccccn1`, for which the growth is 21.2%.

Take `CC(C)=CCC[C@](C)(O)[C@H]1CC[C@]2(C)[C@@H]1CC[C@@H]1[C@@]3(C)C/C(=C/c4ccc(Br)cc4)C(=O)C(C)(C)[C@@H]3CC[C@]12C`: the growth was 95.4%.

`CCOC(=O)N1CCN(CCCCOc2ccc(C(C)(C)CC)cc2)CC1`: the growth is 82.3%.

For the compound `COC(=O)CCCCCn1c2ccccc2c2c3c(c4c5ccccc5[nH]c4c21)C(=O)N(O)C3=O`, the growth is 59%.

With `Fc1ccc(Nc2nnc(-c3ccc(Cl)cc3)o2)cc1`, the growth was 99%.

As for `C/C(=N\Nc1ccc2ccccc2n1)c1ccccn1`, the growth was 20.3%.

For `C=C1C(=O)O[C@H]2[C@H]1CC/C(Cn1cc(-c3ccc(F)cc3)nn1)=C\CC[C@@]1(C)O[C@@H]21`, the growth was 43.5%.

Regarding `CSc1ccc(N(C)c2nc(C)nc3c2CCC3)cc1`, the growth is 23.6%.

Turning to `Cc1ccc(-c2nc([P+](c3ccccc3)(c3ccccc3)c3ccccc3)c(N3CCOCC3)o2)cc1`, the growth was -13% (active).

With `Fc1ccc2c(c1)c(-c1nc(-c3c[nH]c4ncccc34)cs1)cn2CCCN1CCCCC1`, the growth was 88.8%.

As for `CCCC1CCCCN1C(=O)OCC(C)C` (stereo unspecified), the growth was 114%.

As to `Cc1ccc(-c2nc3ccc(Cl)cc3c(=O)n2N2C(=O)CSC2c2ccccc2Cl)cc1` (stereo unspecified), the growth was 100%.

Take `Nc1ccc(Br)cn1`: the growth is 94.7%.

For the compound `COc1ccc(-c2nc(SCC(=O)Nc3ccc(C(C)=O)cc3)[nH]c(=O)c2C#N)cc1`, the growth was 82.2%.

`Nc1ccc(Cl)cn1`: the growth is 104%.

Turning to `CCN1CCN(c2nc(C)cc(N(CCCNc3ccnc4cc(Cl)ccc34)Cc3ccco3)n2)CC1`, the growth was 54.5%.

On to `CCc1ccccc1NC(=O)c1sc2nc3c(cc2c1N)CCCC3`, for which the growth is 48.4%.

For the compound `N#CCCCCCn1c2ccccc2c2c3c(c4c5ccccc5n(CCCCCC#N)c4c21)C(=O)N(O)C3=O`, the growth was 75%.

Consider `CCC(=O)c1c(C)[nH]c(C)c1C`, for which the growth was 94%.

Turning to `O=C1NC(=Nc2ccc(S(=O)(=O)Nc3nccs3)cc2)S/C1=C\c1coc2ccccc2c1=O`, the growth was 106%.

In the case of `O=C(NC(Cc1cn(Cc2ccccc2)cn1)C(=O)O)OCC1c2ccccc2-c2ccccc21` (stereo unspecified), the growth was 97.2%.

In the case of `Cn1cc(-c2csc(-c3c[nH]c4ccc(F)cc34)n2)c2cccnc21`, the growth was 57.4%.

`O=C1C(=O)N(CCCCn2cc(-c3ccccc3)nn2)c2ccccc21`: the growth was 96.7%.

Turning to `CCCCC(=O)OC1CCCCC1C` (stereo unspecified), the growth is 85.2%.

As to `Cc1ccc(N(CC(=O)Nc2ccc(S(=O)(=O)NC3CCN(C)CC3)cc2)S(=O)(=O)c2ccc(Cl)cc2)cc1`, the growth was 86.6%.

With `COc1ccc2c(c1)C(Br)=C(CCO)C2c1ccccc1` (stereo unspecified), the growth was 87.7%.

Take `C#Cc1cc2c(N)c(C(=O)c3cc(OC)c(OC)c(OC)c3)[nH]c2cc1OC`: the growth was 57.4%.

Take `COc1cnc2c(c1)C(=O)c1c-2n(CCCNC2=NCCS2)c(=O)c2cc([N+](=O)[O-])ccc12`: the growth was 35%.

Turning to `CN1CCN(CC#CCn2c3c(c4ccccc42)C[C@]2(C)[C@H]4CC[C@@H]5[C@H]6[C@H]7OC(=O)[C@@]6(CCC7(C)C)CC[C@@]5(C)[C@]4(C)CC[C@H]2C3(C)C)CC1`, the growth was 89.5%.

As for `Cc1nc([P+](c2ccccc2)(c2ccccc2)c2ccccc2)c(Sc2sc(-c3ccccc3)nc2[P+](c2ccccc2)(c2ccccc2)c2ccccc2)o1`, the growth is -0.458% (active).

For the compound `CN(CSc1ccc(Cl)cc1)c1ccc(CSc2ccc(Cl)cc2)cc1`, the growth was 51.4%.

As for `O=S(=O)(NCCNc1cc(-c2cn(-c3ccccc3)nc2-c2cccc(O)c2)ccn1)c1ccc(F)cc1`, the growth is 32.2%.

As for `O=C1CNCCN1`, the growth is 100%.

Turning to `COc1ccc(O)c(-c2cc(-c3ccc(Cl)cc3)c(C#N)c(=O)[nH]2)c1`, the growth was 9.41% (active).

As for `CCN(CC)c1ccc(/C=C/c2cc(C)c3ccccc3n2)cc1`, the growth was 93.2%.

The next assay deals with MDA-MB-435 melanoma. The description is as above. The following applies: 10 µM unless noted.
Take `Cc1cc(N2CCN(C)CC2)nc(N(CCNc2ccnc3cc(Cl)ccc23)Cc2ccco2)n1`: the growth is -39.8% (active).

In the case of `COc1cc2c3c(c4c5ccccc5[nH]c4c2c(OC)c1OC)C(=O)N(O)C3=O`, the growth was 56.1%.

For the compound `COc1ccc(C2NC(=O)Nc3ccccc32)c(OC)c1` (stereo unspecified), the growth was 101%.

Take `C/C(=N\Nc1cc(C)c2cc(C)ccc2n1)c1ccccn1`: the growth was -89.4% (active).

Turning to `CC(C)=CCC[C@](C)(O)[C@H]1CC[C@]2(C)[C@@H]1CC[C@@H]1[C@@]3(C)C/C(=C/c4ccc(Br)cc4)C(=O)C(C)(C)[C@@H]3CC[C@]12C`, the growth is 95.3%.

With `CCOC(=O)N1CCN(CCCCOc2ccc(C(C)(C)CC)cc2)CC1`, the growth was 105%.

In the case of `COC(=O)CCCCCn1c2ccccc2c2c3c(c4c5ccccc5[nH]c4c21)C(=O)N(O)C3=O`, the growth was 71.2%.

`Fc1ccc(Nc2nnc(-c3ccc(Cl)cc3)o2)cc1`: the growth was 111%.

As for `C/C(=N\Nc1ccc2ccccc2n1)c1ccccn1`, the growth was 3.21% (active).

`C=C1C(=O)O[C@H]2[C@H]1CC/C(Cn1cc(-c3ccc(F)cc3)nn1)=C\CC[C@@]1(C)O[C@@H]21`: the growth was -31.4% (active).

As to `CSc1ccc(N(C)c2nc(C)nc3c2CCC3)cc1`, the growth was -12.8% (active).

With `Cc1ccc(-c2nc([P+](c3ccccc3)(c3ccccc3)c3ccccc3)c(N3CCOCC3)o2)cc1`, the growth is -6.62% (active).

`Fc1ccc2c(c1)c(-c1nc(-c3c[nH]c4ncccc34)cs1)cn2CCCN1CCCCC1`: the growth was -20% (active).

`CCCC1CCCCN1C(=O)OCC(C)C` (stereo unspecified): the growth is 100%.

Consider `Cc1ccc(-c2nc3ccc(Cl)cc3c(=O)n2N2C(=O)CSC2c2ccccc2Cl)cc1` (stereo unspecified), for which the growth is 66.9%.

For `Nc1ccc(Br)cn1`, the growth was 113%.

`COc1ccc(-c2nc(SCC(=O)Nc3ccc(C(C)=O)cc3)[nH]c(=O)c2C#N)cc1`: the growth was 111%.

Regarding `Nc1ccc(Cl)cn1`, the growth is 106%.

In the case of `CCN1CCN(c2nc(C)cc(N(CCCNc3ccnc4cc(Cl)ccc34)Cc3ccco3)n2)CC1`, the growth was 4.03% (active).

For `CCc1ccccc1NC(=O)c1sc2nc3c(cc2c1N)CCCC3`, the growth is 1.18% (active).

In the case of `N#CCCCCCn1c2ccccc2c2c3c(c4c5ccccc5n(CCCCCC#N)c4c21)C(=O)N(O)C3=O`, the growth is 91.3%.

For the compound `CCC(=O)c1c(C)[nH]c(C)c1C`, the growth is 95.1%.

For `O=C1NC(=Nc2ccc(S(=O)(=O)Nc3nccs3)cc2)S/C1=C\c1coc2ccccc2c1=O`, the growth was 124%.

In the case of `O=C(NC(Cc1cn(Cc2ccccc2)cn1)C(=O)O)OCC1c2ccccc2-c2ccccc21` (stereo unspecified), the growth was 113%.

With `Cn1cc(-c2csc(-c3c[nH]c4ccc(F)cc34)n2)c2cccnc21`, the growth was -28% (active).

Consider `O=C1C(=O)N(CCCCn2cc(-c3ccccc3)nn2)c2ccccc21`, for which the growth is 108%.

On to `CCCCC(=O)OC1CCCCC1C` (stereo unspecified), for which the growth was 101%.

On to `Cc1ccc(N(CC(=O)Nc2ccc(S(=O)(=O)NC3CCN(C)CC3)cc2)S(=O)(=O)c2ccc(Cl)cc2)cc1`, for which the growth is -44.3% (active).

On to `COc1ccc2c(c1)C(Br)=C(CCO)C2c1ccccc1` (stereo unspecified), for which the growth was 91.8%.

Consider `C#Cc1cc2c(N)c(C(=O)c3cc(OC)c(OC)c(OC)c3)[nH]c2cc1OC`, for which the growth is -15.8% (active).

On to `COc1cnc2c(c1)C(=O)c1c-2n(CCCNC2=NCCS2)c(=O)c2cc([N+](=O)[O-])ccc12`, for which the growth was -92.7% (active).

With `CN1CCN(CC#CCn2c3c(c4ccccc42)C[C@]2(C)[C@H]4CC[C@@H]5[C@H]6[C@H]7OC(=O)[C@@]6(CCC7(C)C)CC[C@@]5(C)[C@]4(C)CC[C@H]2C3(C)C)CC1`, the growth was 97.8%.

As to `Cc1nc([P+](c2ccccc2)(c2ccccc2)c2ccccc2)c(Sc2sc(-c3ccccc3)nc2[P+](c2ccccc2)(c2ccccc2)c2ccccc2)o1`, the growth is -9.1% (active).

Regarding `CN(CSc1ccc(Cl)cc1)c1ccc(CSc2ccc(Cl)cc2)cc1`, the growth is 45.8%.

`O=S(=O)(NCCNc1cc(-c2cn(-c3ccccc3)nc2-c2cccc(O)c2)ccn1)c1ccc(F)cc1`: the growth was 2.49% (active).

On to `O=C1CNCCN1`, for which the growth was 107%.

On to `COc1ccc(O)c(-c2cc(-c3ccc(Cl)cc3)c(C#N)c(=O)[nH]2)c1`, for which the growth is 5.98% (active).

With `CCN(CC)c1ccc(/C=C/c2cc(C)c3ccccc3n2)cc1`, the growth was -6.87% (active).

The values are drawn from PubChem BioAssay (NCI).
